Test [1] addresses Retinoic acid receptor RXR-alpha (Homo sapiens) (UniProt P19793). Briefly: qHTS assay to identify small molecule agonists of the RXR signaling pathway (AID 1159527; calls by dose curve; also: nearly all actives have a fitted effect of over 35% in size). Summed up:
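Agonist-mode beta-lactamase reporter assay: HEK 293T RXR-alpha-UAS-bla cells treated 16 hr at 37 C with compounds, 9-cis retinoic acid as positive control. LiveBLAzer FRET substrate, 405 nm excitation, 460/530 nm emission.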
Background: Quantitative high-throughput screening tests each substance at several concentrations.

Test [2] in a line: qHTS assay to identify small molecule agonists of the RXR signaling pathway - cell viability counter screen (AID 1159529). Also: series mostly up to about 77 µM; nearly all actives have a fitted effect of over 50% in size. Summed up:
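CellTiter-Glo luminescence gave viability in the wells also read for beta-lactamase. Cells (RXR-alpha-UAS-bla HEK 293T, 2% charcoal-stripped FBS medium) had 5 hr plating, then 16 hr compound exposure at 37 C; tetraoctyl ammonium bromide served as positive control.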

The nature of test [3]: qHTS assay to identify small molecule antagonists of the retinoid acid receptor (RAR) signaling pathway - cell viability counter screen (AID 1159551). Also: nearly all actives have a fitted effect of over 35% in size. The method, boiled down:
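Measured by luminescent ATP detection, viability reflects C3RL4 cells treated 6 h at 37 C with test chemicals in the presence of 1 uM (final) retinol.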

The nature of test [4]: qHTS assay to identify small molecule antagonists of the retinoic acid receptor (RAR) signaling pathway (AID 1159552; also: nearly all actives have a fitted effect of over 50% in size). Summed up: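 Luminescent RARE reporter read-out in C3RL4 cells: 6 hr co-treatment at 37 C of test compounds with retinol at 1 uM final. Cells plated overnight beforehand; luciferase reagent incubated 30 min at room temperature before reading.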
A short description of test [5]: qHTS assay to identify small molecule agonists of the retinoic acid receptor (RAR) signaling pathway (AID 1159553). Also: potency is read from the fitted curve at half-maximal effect. Summed up: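 6 hr compound exposure (DMSO vehicle) of overnight-plated C3RL4 RARE-luc cells at 37 C; luminescence quantified after 30 min RT with luciferase reagent.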
The nature of test [6]: qHTS assay to identify small molecule antagonists of the estrogen related receptor (ERR) signaling pathway from Tox21 library - cell viability counter screen (AID 1224834). Also: nearly all actives have a fitted effect of over 30% in size. Also: potency is read from the fitted curve at half-maximal effect. Summed up: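 Seeded ERR cells were rested 6 h at 37 C/5% CO2 before compounds, positive and negative controls or DMSO were added. Incubation continued for 17.5 h, and viability was then quantified by CellTiter-Fluor fluorescence.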

Test [7] deals with Luciferin 4-monooxygenase (Photinus pyralis) (UniProt P08659). Put plainly: qHTS assay to identify small molecule inhibitors of firefly luciferase (AID 1224835). Also: nearly all actives have a fitted effect of over 25% in size. Also: potency is read from the fitted curve at half-maximal effect. Summed up: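 Biochemical qHTS: compounds run as interplate titrations against purified firefly enzyme, with D-luciferin and ATP each at its KM concentration. Light output recorded by CCD imaging.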
Sequence of Luciferin 4-monooxygenase (Photinus pyralis) (P08659 whole entry, looked up): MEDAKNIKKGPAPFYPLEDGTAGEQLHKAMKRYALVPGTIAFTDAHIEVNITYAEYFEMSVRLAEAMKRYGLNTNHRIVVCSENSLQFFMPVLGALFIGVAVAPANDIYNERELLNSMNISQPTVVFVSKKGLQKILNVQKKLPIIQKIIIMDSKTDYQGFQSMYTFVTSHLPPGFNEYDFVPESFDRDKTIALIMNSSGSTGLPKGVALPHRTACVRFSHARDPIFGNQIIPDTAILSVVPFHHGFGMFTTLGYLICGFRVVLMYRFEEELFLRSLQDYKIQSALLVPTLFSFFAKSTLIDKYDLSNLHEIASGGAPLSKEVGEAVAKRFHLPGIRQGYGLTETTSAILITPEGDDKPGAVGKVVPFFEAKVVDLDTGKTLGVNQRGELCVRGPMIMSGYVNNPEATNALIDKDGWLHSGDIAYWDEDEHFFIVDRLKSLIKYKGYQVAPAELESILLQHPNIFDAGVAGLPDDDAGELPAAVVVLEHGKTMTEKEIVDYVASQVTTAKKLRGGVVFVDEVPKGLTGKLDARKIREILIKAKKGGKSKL
A short description of test [8]: qHTS assay to identify small molecule antagonists of the constitutive androstane receptor (CAR) signaling pathway - cell viability counter screen (AID 1224837). Also: series mostly up to about 92 µM; nearly all actives have a fitted effect of over 45% in size. Summed up:
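To flag cytotoxic false antagonists, HepG2 hCAR/CYP2B6-2.2kb cells were treated 23 hr with 15-concentration compound series and 50 nM CITCO at 37 C/5% CO2; CellTiter-Fluor fluorescence was the measured end point.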

For test [9], the target named is Nuclear receptor subfamily 1 group I member 3 (Homo sapiens) (UniProt Q14994). Put plainly: qHTS assay to identify small molecule antagonists of the constitutive androstane receptor (CAR) signaling pathway (AID 1224838).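 Also: HepG2 cells stably expressing hCAR with CYP2B6 luciferase reporter stimulated by CITCO; nearly all actives have a fitted effect of over 40% in size.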 Summed up:
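Human hepatoma HepG2 cells expressing hCAR and a CYP2B6 promoter (2.2 kb) luciferase construct; compound titration (15 points) with 50 nM CITCO final, 24 h at 37 C/5% CO2; luminescence via ONE-Glo after 30 min at room temperature.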

Test [10] has the same target. Briefly: qHTS assay to identify small molecule agonists of the constitutive androstane receptor (CAR) signaling pathway (AID 1224839).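 Also: HepG2 cells stably carrying human CAR and a CYP2B6 luciferase reporter; series mostly up to about 92 µM; nearly all actives have a fitted effect of over 15% in size.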 The method, boiled down: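 Luminescent ONE-Glo read-out after 24 hr, 37 C exposure of double-stable HepG2-CYP2B6-hCAR reporter cells to a 15-point compound series, in the presence of 0.75 uM PK11195 (final).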
The nature of test [11]: qHTS assay to identify small molecule antagonists of the estrogen related receptor signaling pathway with the pleiotropic PPARgamma coactivator (PGC) from Tox21 10K library - cell viability counter screen (AID 1224840; active = well fitted cell-killing curve with a large enough effect in the repeat runs, not every such curve was filed as active; also: nearly all actives have a fitted effect of over 40% in size). The method, boiled down:
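Seeded PGC/ERR cells (2,000/well, 6 h, 37 C/5% CO2) get compound by pin tool; 17.5 h incubation at 37 C; CellTiter-Fluor added, 30 min, fluorescence measured.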

The nature of test [12]: qHTS assay to identify small molecule antagonists of the estrogen related receptor signaling pathway with the pleiotropic PPARgamma coactivator (PGC) from Tox21 10K library (AID 1224841; call rule not given here; also: series mostly up to about 92 µM; actives are mostly falling curves and most rising ones were filed inactive; nearly all actives have a fitted effect of over 50% in size). Summed up: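 Test chemicals dissolved in DMSO were applied to pre-incubated (6 h) PGC/ERR cells at 2,000 cells/well for an 18 h, 37 C treatment; reporter luminescence was then read using One-Glo.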

Test [13] is described as follows: qHTS assay to identify small molecule agonists of the estrogen related receptor signaling pathway with the pleiotropic PPARgamma coactivator (PGC) from Tox21 10K library (AID 1224842). Also: nearly all actives have a fitted effect of over 15% in size. The method, boiled down: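 PGC/ERR reporter cell line, 2,000 cells per well, incubated 6 h at 37 C before 23 nL compound in DMSO was added. After 18 h at 37 C, One-Glo luminescence read following 30 min at room temperature.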

A short description of test [14]: qHTS assay to identify small molecule agonists of the constitutive androstane receptor (CAR) signaling pathway - cell viability counter screen (AID 1224836). Also: series mostly up to about 92 µM; nearly all actives have a fitted effect of over 45% in size. Summed up:
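Cell viability multiplexed with the CAR agonist screen: CellTiter-Fluor fluorescence after 23 hr at 37 C. HepG2-CYP2B6-hCAR cells got compounds at 15 concentrations with PK11195 at 0.75 uM final.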

“And” between values parts separate entries of the source, which are not always exact repeats. Equal entries are not always repeated. Results filed as inconclusive are left out. More than one record can exist for a structure, and the calls need not agree. The source made the active and inactive calls. Unless noted, calls follow the shape of the dose curve; as a rule, active = well fitted curve in the direction sought with a large enough effect in the repeat runs; inconclusive = weak or mixed curves; inactive = no such curve, though single readings can be large; an effect the other way counts as inactive or inconclusive.

Sequence of Retinoic acid receptor RXR-alpha (Homo sapiens) (P19793 whole entry, looked up): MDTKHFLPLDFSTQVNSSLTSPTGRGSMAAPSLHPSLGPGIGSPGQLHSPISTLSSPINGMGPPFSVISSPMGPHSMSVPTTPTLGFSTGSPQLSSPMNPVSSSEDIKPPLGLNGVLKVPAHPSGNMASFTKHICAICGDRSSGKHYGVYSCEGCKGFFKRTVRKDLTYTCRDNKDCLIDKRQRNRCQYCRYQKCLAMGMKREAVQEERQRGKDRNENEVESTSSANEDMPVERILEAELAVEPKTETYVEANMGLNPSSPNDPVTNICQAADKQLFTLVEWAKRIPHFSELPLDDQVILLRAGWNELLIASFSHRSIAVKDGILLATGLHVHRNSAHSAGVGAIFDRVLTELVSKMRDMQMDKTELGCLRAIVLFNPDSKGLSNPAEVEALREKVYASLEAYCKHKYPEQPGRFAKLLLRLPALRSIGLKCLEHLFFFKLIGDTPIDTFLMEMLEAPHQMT
Sequence of Nuclear receptor subfamily 1 group I member 3 (Homo sapiens) (Q14994 whole entry, looked up): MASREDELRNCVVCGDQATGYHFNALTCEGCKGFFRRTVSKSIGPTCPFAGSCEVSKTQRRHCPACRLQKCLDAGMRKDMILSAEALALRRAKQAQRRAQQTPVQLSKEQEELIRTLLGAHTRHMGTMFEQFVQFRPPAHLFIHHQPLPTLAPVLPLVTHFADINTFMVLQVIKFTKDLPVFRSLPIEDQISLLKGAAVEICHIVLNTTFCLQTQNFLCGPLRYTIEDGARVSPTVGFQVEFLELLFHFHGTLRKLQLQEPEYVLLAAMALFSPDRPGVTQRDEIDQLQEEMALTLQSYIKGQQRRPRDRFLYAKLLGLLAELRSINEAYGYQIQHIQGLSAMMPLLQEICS

Regarding `CSc1nnc(C(C)(C)C)c(=O)n1N`, the Potency result in test [1], in test [4], in [5], in test [6], in [7] and in test [8] was “inactive” in each case. The Potency result in [9] and in test [10] was “inactive” throughout. For the same compound, the result in test [2] and in [3] was inactive.

Take `OCC(O)CCl` (centres undefined): the Potency result in test [1], in [4], in [5], in [6], in test [7] and in [8] was “inactive” each time. Besides, the Potency result in test [9], in test [10] and in test [11] was “inactive” in each case. The compound was called inactive in test [2] and in [3].

`CN(C)C(=O)Cl`: the Potency entry in test [1], in [4], in test [5], in [6], in [7] and in test [8] was “inactive” in each case. The Potency result in test [9], in [10], in [12] and in test [13] was “inactive” throughout. Also, the compound was classed as inactive in test [2] and in test [3].

Regarding `CC(=O)C1CCOC1=O` (centres undefined), the Potency entry in test [1], in test [4], in test [5], in test [6], in test [7] and in test [8] was “inactive” throughout. The compound was called inactive in test [2] and in [3].

With `Nc1ncc([N+](=O)[O-])s1`, the Potency result in test [1], in test [4], in [5], in [7], in test [14] and in [8] was “inactive” in each case. Besides, the Potency result in test [12] and in test [13] was “inactive” each time. Besides, the compound was called inactive in [2] and in test [3]. For the same compound, the Potency in test [6] is 49 µM (active) and inactive.

As to `C=CC#N`, the Potency entry in [1], in [4], in [5], in [6], in test [7] and in test [8] was “inactive” throughout. For the same compound, the Potency result in [9], in test [10], in [11], in [12] and in [13] was “inactive” each time. The call in test [2] and in test [3] was inactive.

As for `CCOC(=O)CC(SP(=O)(OC)OC)C(=O)OCC` (centres undefined), the Potency entry in [1], in test [4], in test [5], in [6], in [7] and in [8] was “inactive” in each case. The Potency result in [9], in test [10] and in [11] was “inactive” throughout. Also, the compound was classed as inactive in test [2] and in [3].

In the case of `COS(=O)(=O)OC`, the Potency result in test [1], in test [4], in [5], in test [6], in test [7] and in test [14] was “inactive” throughout. Moreover, the Potency entry in test [8] and in test [11] was “inactive” in each case. Further, the outcome in test [2] and in test [3] was inactive.

Turning to `CN(C)CCC#N`, the Potency result in test [1], in test [4], in test [5], in test [6], in test [7] and in test [8] was “inactive” each time. Besides, the compound was called inactive in test [2] and in [3].

For the compound `O=C/C=C/c1ccccc1`, the Potency entry in test [1], in test [4], in test [6], in test [8], in test [9] and in test [10] was “inactive” in each case. Further, in [11], the Potency entry is “inactive”. For the same compound, the outcome in test [2] and in test [3] was inactive. For the same compound, the Potency result is “inactive and 34.4 µM (active)” in [5]; “inactive and 44.8 µM (active)” in test [7].

Take `COc1nc(NC(C)C)nc(NC(C)C)n1`: the Potency entry in test [1], in [4], in [5], in [6], in [7] and in test [8] was “inactive” in each case. Also, the Potency entry in test [9], in [10], in test [12] and in test [13] was “inactive” throughout. The outcome in test [2] and in [3] was inactive.

On to `Oc1ccc(Cl)cc1`, for which the Potency result in [1], in [4], in [5], in test [6], in [14] and in [8] was “inactive” each time. Besides, the Potency entry in [9], in test [10] and in test [11] was “inactive” in each case. Besides, the compound was classed as inactive in test [2] and in test [3].

As to `[N-]=[N+]=CC(=O)OC[C@H](N)C(=O)O`, the Potency result in [1], in [4], in test [5], in test [6], in test [7] and in test [8] was “inactive” throughout. The Potency entry in test [11], in test [12] and in test [13] was “inactive” throughout. Further, the outcome in test [2] and in test [3] was inactive.

Source of the values: PubChem BioAssay (Tox21).
